Assay outcomes deposited in PubChem by Broad Institute.
aSyn UTR act – Activators via SNCA 5'UTR binding, MLPCN | alpha-synuclein 5'UTR reporter, activators screen | activity score, % (tested at 7.5 µM), hits read low | actives 7.1% (n = 300,000); in the data active = activity score below about -60%
Starred values were filed as active, the others as inactive. Only a sample is shown.

SMILES	aSyn UTR act
CCN(CC)C(=O)c1ccc(NC(=O)Nc2ccccc2F)cc1	59.4
C/C=C(\C)C(=O)OC1C(C)=C2C(C1OC(=O)CCCCC)C(C)(OC(C)=O)CC(OC(=O)CCC)C1(O)C2OC(=O)C1(C)O (stereo not drawn)	108.1
CN1C(=O)NC(=O)C(C)(C2=CCCCC2)C1=O (stereo not drawn)	-71.3*
Fc1ccc(C(OCCN2CCN(CCCc3ccccc3)CC2)c2ccc(F)cc2)cc1	105.9
CC(=O)O[C@@]12CO[C@@H]1C[C@@H](O)[C@@]1(C)C(=O)[C@H](O)C3=C(C)[C@@H](OC(=O)[C@H](O)[C@@H](NC(=O)c4ccccc4)c4ccccc4)C[C@@](O)([C@@H](OC(=O)c4ccccc4)C12)C3(C)C (stereo partly drawn)	113.4
O=[N+]([O-])c1ccccc1CNCCc1ccc(F)cc1	-111.4*
CC1=CC(=C2C(=O)NC(=S)NC2=O)C=C(C(F)(F)F)N1Cc1ccccc1	113.4
O=C1NC(c2cccnc2)Nc2sc3c(c21)CCCC3 (stereo not drawn)	-97.5*
CCCCCn1c(=O)c(C(=O)Nc2ccccn2)c(O)c2ccccc21	65.4
O=C1Nc2ccccc2/C1=C/c1nc2ccccc2c(=O)n1-c1ccc(O)cc1	-76.7*
c1ccc(CN2CCc3nc4ccccc4cc3C2)cc1	-170.9*
CC(=O)O[C@@H]1/C=C/[C@](C)(O)C[C@@H](C)C/C=C/[C@H]2[C@@H]3O[C@]3(C)[C@@H](C)[C@H]3[C@H](Cc4ccccc4)NC(=O)[C@@]312	113.8
Cc1nn(CC(C)C)c(Cl)c1C(=O)NC1CCC(C)CC1 (stereo not drawn)	-123.5*
O=C(Nc1cccc(Cl)c1)OC1CN2CCC1CC2 (stereo not drawn)	-64.0*
C[C@@]1(CO)[C@H](O)CC[C@@]2(C)[C@H]1CC[C@H]1C[C@@H]3C[C@@]12CC[C@]3(O)CO	73.3
COc1ccc(CNCCc2c(C)[nH]c3ccc(OC(F)(F)F)cc23)c(OC)c1	90.5
CC(=O)Nc1ccccc1C(=O)OCC(=O)c1ccc2c(c1)OCCO2	-61.6*
Cc1cc(N(CCCl)CCCl)ccc1/C=N/N=C(\N)c1cnccn1	-73.5*
Cc1cc(C(=O)CS(=O)(=O)c2ccccc2)cc(C)c1OC(=O)N(C)C	-71.0*
CCCCCCn1c(=O)c(C(=O)Nc2cnccn2)c(O)c2ccccc21	66.6
COc1ccc(OC)c(/C=N/OC(=O)Nc2ccc(Cl)cc2)c1	-63.0*
C/C=C(\C)C(=O)N[C@@H](c1ccccc1)[C@@H](O)C(=O)O[C@H]1C[C@@]2(O)[C@@H](OC(=O)c3ccccc3)C3[C@](C)(C(=O)[C@H](OC(C)=O)C(=C1C)C2(C)C)[C@H](O)C[C@H]1OC[C@@]31OC(C)=O (stereo partly drawn)	109.7
O=C(Nc1ccc(Cl)cc1)OC1CN2CCC1CC2 (stereo not drawn)	-114.1*
CCCCN=C[C@]12CCC(O)CC1(O)CCC1[C@@H]2CC[C@]2(C)[C@H](C3C=CC(=O)O3)CCC12O (stereo partly drawn)	96.0
COc1ccc(O)c2c(=O)c3c(OC)cc4c(c3oc12)C1C=COC1O4 (stereo not drawn)	94.0
SMILES	aSyn UTR act
CCCCCn1c(=O)c(C(=O)NCc2ccncc2)c(O)c2ccccc21	65.3
CC(C)(C)C(=O)c1cn(CC(=O)NCc2ccco2)c2ccccc12	-142.5*
O=c1[nH]c(=S)[nH]c(O)c1N=Nc1ccc2c(c1)OCO2	-73.9*
O=c1[nH]c(=S)[nH]c(O)c1N=Nc1ccc(OC(F)F)cc1	-92.0*
CN1C(=O)C(Cc2ccc(OCc3ccccc3)cc2)C(=O)N(C)C1=O	-105.1*
CCN1C(=O)C(=C2C=C(C)OC(C)=C2)C(=O)N(CC)C1=S	-74.6*
Cc1ccc(N2C(=O)NC(=O)/C(=C/c3cnn(-c4ccc(C)cc4)c3)C2=O)cc1	-72.4*
C=C1C(=O)O[C@@H]2C[C@@H](C)[C@H]3C=CC(=O)[C@]3(O)C[C@@H]12	-116.6*
CCCCCCn1c(=O)c(C(=O)Nc2c(C)n(C)n(-c3ccccc3)c2=O)c(O)c2ccccc21	-75.9*
Cc1cc(C(=O)CS(=O)c2ccc(F)cc2)cc(C)c1OC(=O)N(C)C (stereo not drawn)	-68.4*
CC(=O)Nc1ccccc1C(=O)OCc1ccc(F)cc1	-84.2*
O=C(NC1(C(F)(F)F)Oc2ccc(Cl)cc2O1)N1CCC2(CC1)OCCO2 (stereo not drawn)	-72.7*
CN(C)c1ccc(-[n+]2c(-c3ccccc3)cc(-c3ccccc3)cc2-c2ccccc2)cc1	84.1
